# Measured values published in PubChem BioAssay (EPA / NIEHS).
# Results filed as inconclusive are left out. Active and inactive are the calls of the source. Rule for the calls: active = hit-call score of the fitted dose curve at least 0.9, where 1 is the maximum; inconclusive = response in the unintended direction; inactive = score below 0.9.
# What was measured:
# [1] = Tanguay_ZF_120hpf_TR_legacy: (Legacy) Oregon State University Tanguay Lab 120 Hour Post-fertilization zebrafish Assay for Touch Response (AID 2283667)
# Summary of the method: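 Tropical 5D wild-type zebrafish embryos were exposed statically in sealed, foil-covered plates at 28C until 120 hpf, with 0.64% (vol/vol) final DMSO. Touch response was scored as present or absent; embryos that died were not scored.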
# [2] = CLD_ACTIN_24hr: CellzDirect (CLD) Gene Expression Assay for Baseline Control (Actin) at 24 hours (AID 2283670)
# Summary of the method: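 Primary human hepatocytes dosed over multiple concentrations with 0.2% DMSO vehicle; actin mRNA measured at 24 h by qNPA chemiluminescence. Background control endpoint, fitted as gain of signal versus DMSO.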
# [3] = read-out: glucuronosyltransferase (UGT1A1), UGT1A1 (gene 54658); assay: CLD_UGT1A1_6hr: CellzDirect (CLD) Gene Expression Assay for glucuronosyltransferase (UGT1A1) at 6 hours (AID 2283672)
# Summary of the method: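 Primary human hepatocytes from two donor preparations, dosed with fresh solutions in 0.2% DMSO, harvested at 6 h. UGT1A1 mRNA measured by qNPA chemiluminescence; induction fitted upward versus DMSO.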
# [4] = read-out: Cytochrome P450 2B6 (Homo sapiens) (UniProt P20813); assay: CLD_CYP2B6_6hr: CellzDirect (CLD) Gene Expression Assay for xenobiotic metabolism (CYP2B6) at 6 hours (AID 2283677);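 note: actives raise CYP2B6 transcript above DMSO baseline so AC50 marks an inducer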
# Summary of the method: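 Primary human hepatocytes dosed with chemicals at multiple concentrations, vehicle 0.2% DMSO; CYP2B6 mRNA induction measured 6 h after dosing by quantitative nuclease protection assay with chemiluminescence, gain of signal fitted relative to DMSO.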
# [5] = read-out: alkyl and aryl transferase (GSTA2), GSTA2 (gene 2939); assay: CLD_GSTA2_6hr: CellzDirect (CLD) Gene Expression Assay for alkyl and aryl transferase (GSTA2) at 6 hours (AID 2283666)
# Summary of the method: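 Primary human hepatocytes from two donor preparations were dosed daily with fresh compound at multiple concentrations, 0.2% DMSO vehicle. GSTA2 mRNA was measured at 6 hours by qNPA chemiluminescence; induction fitted relative to DMSO, with cytotoxicity flagged morphologically.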
# [6] = CLD_ACTIN_6hr: CellzDirect (CLD) Gene Expression Assay for Baseline Control (Actin) at 6 hours (AID 2283676);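 note: active means increased actin mRNA relative to DMSO vehicle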
# Summary of the method: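 Primary human hepatocytes dosed with fresh chemical solutions (vehicle 0.2% DMSO), harvested at 6 h. Actin mRNA quantified by quantitative nuclease protection assay with chemiluminescent read-out, as background control relative to DMSO.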
# [7] = read-out: Cytochrome P450 2C19 (Homo sapiens) (UniProt P33261); assay: CLD_CYP2C19_6hr: CellzDirect (CLD) Gene Expression Assay for xenobiotic metabolism (CYP2C19) at 6 hours (AID 2283678)
# Summary of the method: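 Primary human hepatocytes from two donor preparations were dosed daily, with 0.2% DMSO as vehicle, and harvested 6 h after dosing. CYP2C19 mRNA induction was measured by qNPA chemiluminescence and fitted as gain of signal against DMSO.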
# [8] = read-out: xenobiotic metabolism (CYP1A1), CYP1A1 (gene 1543); assay: CLD_CYP1A1_24hr: CellzDirect (CLD) Gene Expression Assay for xenobiotic metabolism (CYP1A1) at 24 hours (AID 2283673);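 note: CYP1A1 mRNA level by quantitative nuclease protection with chemiluminescence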
# Summary of the method: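 Primary human hepatocytes dosed daily with fresh solutions in 0.2% DMSO vehicle. mRNA measured at 24 h by quantitative nuclease protection assay with chemiluminescence; gain-of-signal fit versus DMSO, with morphology-based cytotoxicity flags.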
# [9] = read-out: sulfotransferase (SULT2A), SULT2A1 (gene 6822); assay: CLD_SULT2A_6hr: CellzDirect (CLD) Gene Expression Assay for sulfotransferase (SULT2A) at 6 hours (AID 2283669);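 note: hits raise transcript level above the DMSO vehicle baseline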
# Summary of the method: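 Primary human hepatocytes from two donor preparations were dosed daily with chemicals or 0.2% DMSO and harvested at 6 h. Transcript induction read by qNPA chemiluminescence, fitted for gain of signal relative to DMSO; morphology-based cytotoxicity annotated.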
# [10] = read-out: ABC Transporter (ABCB11), ABCB11 (gene 8647); assay: CLD_ABCB11_6hr: CellzDirect (CLD) Gene Expression Assay for ABC Transporter (ABCB11) at 6 hours (AID 2283675);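 note: hits raise ABCB11 mRNA level so AC50 marks induction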
# Summary of the method: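 Human primary hepatocytes (two donor preparations) given fresh chemical daily at multiple concentrations, vehicle 0.2% DMSO. ABCB11 mRNA induction measured 6 h after dosing by qNPA chemiluminescence versus DMSO; cytotoxicity annotated from morphology.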
# Chain of Cytochrome P450 2C19 (Homo sapiens) (P33261 whole entry, looked up): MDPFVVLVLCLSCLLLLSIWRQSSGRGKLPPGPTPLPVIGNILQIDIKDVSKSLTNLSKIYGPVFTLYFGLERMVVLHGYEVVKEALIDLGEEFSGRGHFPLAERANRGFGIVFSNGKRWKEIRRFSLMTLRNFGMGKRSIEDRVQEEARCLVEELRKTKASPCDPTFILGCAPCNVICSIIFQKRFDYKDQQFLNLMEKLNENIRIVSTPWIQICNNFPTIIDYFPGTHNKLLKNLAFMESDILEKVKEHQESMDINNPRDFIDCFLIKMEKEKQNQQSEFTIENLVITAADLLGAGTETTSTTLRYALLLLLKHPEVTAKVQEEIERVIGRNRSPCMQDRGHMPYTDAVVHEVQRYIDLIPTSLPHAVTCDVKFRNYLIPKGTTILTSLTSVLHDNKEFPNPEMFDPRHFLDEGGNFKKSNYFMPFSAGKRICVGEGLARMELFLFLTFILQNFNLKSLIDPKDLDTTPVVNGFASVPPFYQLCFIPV
structure (smiles),measurement,setting,value
COP(=O)(OC)SCn1c(=O)oc2cc(Cl)cnc21,outcome,[1],inactive
CNC(=O)Oc1cccc2c1OC(C)(C)O2,outcome,[1],inactive
same,outcome,[2],inactive
same,outcome,[3],inactive
same,AC50,[4],2740 nM (active)
CNC(=O)ON=C(SC)C(=O)N(C)C,outcome,[5],inactive
same,outcome,[1],inactive
same,outcome,[2],inactive
same,outcome,[3],inactive
same,outcome,[6],inactive
same,outcome,[7],inactive
O=c1ccc(=O)[nH][nH]1,outcome,[1],inactive
same,outcome,[2],inactive
same,outcome,[3],inactive
same,outcome,[7],inactive
CC(C)=CC1C(C(=O)OCN2C(=O)C3=C(CCCC3)C2=O)C1(C)C (stereo unspecified),outcome,[1],inactive
same,outcome,[3],inactive
same,outcome,[8],inactive
same,outcome,[6],inactive
CN(C)NC(=O)CCC(=O)O,outcome,[1],inactive
same,outcome,[2],inactive
same,outcome,[3],inactive
same,outcome,[6],inactive
same,outcome,[4],inactive
CCOC(=O)COc1cc(-c2nn(C)c(OC(F)F)c2Cl)c(F)cc1Cl,outcome,[1],inactive
same,outcome,[3],inactive
CCCCOC(=O)[C@@H](C)Oc1ccc(Oc2ccc(C#N)cc2F)cc1,outcome,[1],inactive
same,outcome,[2],inactive
same,outcome,[3],inactive
same,outcome,[6],inactive
same,outcome,[7],inactive
CC(C1CC1)C(O)(Cn1cncn1)c1ccc(Cl)cc1 (stereo unspecified),outcome,[1],inactive
same,outcome,[9],inactive
same,outcome,[3],inactive
same,AC50,[4],1280 nM (active)
same,outcome,[7],inactive
Cc1nn(-c2cc(NS(C)(=O)=O)c(Cl)cc2Cl)c(=O)n1C(F)F,outcome,[5],inactive
same,outcome,[1],inactive
same,outcome,[9],inactive
same,outcome,[2],inactive
same,outcome,[3],inactive
same,outcome,[6],inactive
Cc1ccn2nc(S(=O)(=O)Nc3c(F)cccc3F)nc2n1,outcome,[1],inactive
same,outcome,[9],inactive
same,outcome,[2],inactive
same,outcome,[3],inactive
CCOP(=S)(OCC)Oc1ccc([N+](=O)[O-])cc1,outcome,[5],inactive
same,outcome,[3],inactive
same,AC50,[8],5990 nM (active)
CCCOCC(=Nc1ccc(Cl)cc1C(F)(F)F)n1ccnc1,outcome,[1],inactive
same,outcome,[9],inactive
same,outcome,[3],inactive
same,AC50,[8],2360 nM (active)
same,outcome,[6],inactive
CC1(C(=O)Nc2ccc(O)c(Cl)c2Cl)CCCCC1,outcome,[1],inactive
same,outcome,[2],inactive
same,outcome,[3],inactive
same,outcome,[10],inactive
same,outcome,[7],inactive
CCc1cccc(C)c1N(C(=O)CCl)C(C)COC (stereo unspecified),outcome,[1],inactive
same,outcome,[2],inactive
same,outcome,[3],inactive
same,outcome,[6],inactive
same,AC50,[4],596 nM (active)
CN(C)[C@@H]1C(=O)C(C(N)=O)=C(O)[C@@]2(O)C(=O)C3=C(O)c4c(O)cccc4[C@@](C)(O)[C@H]3[C@H](O)[C@@H]12,outcome,[1],inactive
same,outcome,[2],inactive
same,outcome,[3],inactive
same,outcome,[6],inactive
same,outcome,[4],inactive
same,outcome,[7],inactive
COP(=O)(OC)OC(Br)C(Cl)(Cl)Br (stereo unspecified),outcome,[1],inactive
same,outcome,[2],inactive
same,outcome,[3],inactive
same,outcome,[10],inactive
same,outcome,[7],inactive
COP(=O)(OC)C(O)C(Cl)(Cl)Cl (stereo unspecified),outcome,[1],inactive
same,outcome,[2],inactive
same,outcome,[3],inactive
CSC1=N[C@@](C)(c2ccccc2)C(=O)N1Nc1ccccc1,outcome,[1],inactive
same,outcome,[2],inactive
same,outcome,[3],inactive
same,outcome,[6],inactive
same,AC50,[4],1880 nM (active)
O=[N+]([O-])c1cc(C(F)(F)F)c(Cl)c([N+](=O)[O-])c1Nc1ncc(C(F)(F)F)cc1Cl,outcome,[1],inactive
same,outcome,[9],inactive
same,outcome,[7],inactive
C[N+]1(C)CCCCC1,outcome,[1],inactive
same,outcome,[2],inactive
same,outcome,[3],inactive
same,outcome,[6],inactive
same,outcome,[7],inactive
CCOP(=S)(OCC)Oc1ccc2c(C)c(Cl)c(=O)oc2c1,outcome,[1],inactive
same,outcome,[2],inactive
same,outcome,[3],inactive
same,AC50,[4],1440 nM (active)
CC[C@H](C)[C@H]1O[C@]2(C=C[C@@H]1C)C[C@@H]1C[C@@H](C/C=C(\C)[C@@H](O[C@H]3C[C@H](OC)[C@@H](O[C@H]4C[C@H](OC)[C@@H](NC)[C@H](C)O4)[C@H](C)O3)[C@@H](C)/C=C/C=C3\CO[C@@H]4[C@H](O)C(C)=C[C@@H](C(=O)O1)[C@]34O)O2,AC50,[1],47.9 nM (active)
same,outcome,[2],inactive
same,outcome,[3],inactive
same,outcome,[6],inactive
same,AC50,[7],32600 nM (active)
Nc1nc(N)nc(NC2CC2)n1,outcome,[1],inactive
same,outcome,[2],inactive
same,outcome,[3],inactive
same,outcome,[6],inactive
same,outcome,[7],inactive
CON=C(C(=O)OC)c1ccccc1CON=C(C)c1cccc(C(F)(F)F)c1,outcome,[1],inactive
same,outcome,[2],inactive
same,outcome,[3],inactive
same,outcome,[8],inactive
same,outcome,[7],inactive
CCc1cnc(C2=NC(C)(C(C)C)C(=O)N2)c(C(=O)O)c1 (stereo unspecified),outcome,[5],inactive
same,outcome,[1],inactive
same,outcome,[2],inactive
same,outcome,[3],inactive
same,outcome,[6],inactive
same,outcome,[7],inactive
COc1cccc(C(=O)NN(C(=O)c2cc(C)cc(C)c2)C(C)(C)C)c1C,outcome,[1],inactive
same,outcome,[2],inactive
same,outcome,[3],inactive
same,outcome,[7],inactive
CC(Oc1cccc(Cl)c1)C(=O)O (stereo unspecified),outcome,[1],inactive
same,outcome,[2],inactive
same,outcome,[3],inactive
same,outcome,[6],inactive
same,outcome,[7],inactive
FC(F)C(F)(F)OCC(Cn1cncn1)c1ccc(Cl)cc1Cl (stereo unspecified),AC50,[1],34800 nM (active)
same,outcome,[2],inactive
same,outcome,[3],inactive
same,AC50,[4],1120 nM (active)
C#CCC1=C(C)C(OC(=O)C2C(C=C(C)C)C2(C)C)CC1=O (stereo unspecified),outcome,[1],inactive
same,outcome,[3],inactive
same,AC50,[8],20000 nM (active)
same,outcome,[6],inactive
CCCSP(=O)(OCC)Oc1ccc(Br)cc1Cl (stereo unspecified),outcome,[1],inactive
same,outcome,[3],inactive
S=C1NCCN1,outcome,[1],inactive
same,outcome,[2],inactive
same,outcome,[6],inactive
COP(=O)(NC(C)=O)SC (stereo unspecified),outcome,[1],inactive
same,outcome,[9],inactive
same,outcome,[2],inactive
same,outcome,[3],inactive
same,outcome,[6],inactive
same,outcome,[7],inactive
CCOP(=S)(OCC)SCCSCC,outcome,[1],inactive
same,outcome,[9],inactive
same,outcome,[2],inactive
same,outcome,[3],inactive
same,outcome,[6],inactive
same,AC50,[4],14100 nM (active)
same,outcome,[7],inactive
